This is a sample that favours compounds with a hit; in the whole collection about 3.9% have one here.
Anthrax LF prot = Bacillus anthracis LF protease inhibitors, primary screen, biochemical, multiplex microsphere, MLPCN library; Lethal factor (Bacillus anthracis), P15917; multiplex microsphere protease cleavage assay; inhibition, % at 10 µM; 360,000 tested, 0.12% active; AID 588501, 2011; also: plate controls were buffer without enzyme for full effect and enzyme alone for no effect
Target sequence (P15917 whole entry, looked up): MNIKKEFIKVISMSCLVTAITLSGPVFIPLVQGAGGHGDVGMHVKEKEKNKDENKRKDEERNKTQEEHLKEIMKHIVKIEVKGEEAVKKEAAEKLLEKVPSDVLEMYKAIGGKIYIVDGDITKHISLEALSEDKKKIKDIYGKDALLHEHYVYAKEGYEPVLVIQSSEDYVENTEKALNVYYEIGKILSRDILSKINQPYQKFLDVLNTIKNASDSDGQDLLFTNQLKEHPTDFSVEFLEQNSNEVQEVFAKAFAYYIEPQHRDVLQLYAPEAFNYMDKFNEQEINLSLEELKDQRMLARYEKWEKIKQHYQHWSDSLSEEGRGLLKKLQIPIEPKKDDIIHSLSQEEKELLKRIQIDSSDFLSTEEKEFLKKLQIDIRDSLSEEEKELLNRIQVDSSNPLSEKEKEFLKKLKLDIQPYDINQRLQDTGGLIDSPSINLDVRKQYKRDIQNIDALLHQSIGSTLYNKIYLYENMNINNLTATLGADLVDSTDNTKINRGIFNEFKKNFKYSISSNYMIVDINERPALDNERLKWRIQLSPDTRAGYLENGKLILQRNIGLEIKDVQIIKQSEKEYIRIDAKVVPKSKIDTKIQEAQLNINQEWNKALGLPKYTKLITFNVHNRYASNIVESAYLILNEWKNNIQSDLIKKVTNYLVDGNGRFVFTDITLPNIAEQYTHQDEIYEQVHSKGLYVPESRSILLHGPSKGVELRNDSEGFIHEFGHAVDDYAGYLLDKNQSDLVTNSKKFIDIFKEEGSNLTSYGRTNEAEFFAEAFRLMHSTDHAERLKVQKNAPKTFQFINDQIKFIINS
BoNT-F LC inh = BoNT/F light chain protease inhibitors, primary screen, biochemical, flow cytometry, MLPCN library; Botulinum neurotoxin type F light chain protease (Clostridium botulinum); 360,000 tested, 0.22% active; AID 588497, 2011; Multiplex microsphere protease cleavage assay; inhibition, % at 10 µM; in the data active = inhibition above about 35%, passing the limit was not always enough; inconclusive = no clear call, values can overlap the other calls; also: plate controls were buffer without enzyme for full effect and enzyme alone for no effect
BoNT A protease = BoNT/A light chain protease inhibitors, primary screen, biochemical, flow cytometry, MLPCN library; Botulinum neurotoxin type A light chain protease (Clostridium botulinum A str. ATCC 3502); multiplex microsphere protease substrate cleavage; inhibition, % at 10 µM; 360,000 tested, 0.17% active; AID 588499, 2011; also: plate controls were buffer without enzyme for full effect and enzyme alone for no effect
Autofluor counter = compound fluorescence in toxin protease inhibitor counterscreen; compound autofluorescence counterscreen, microsphere flow cytometry; stronger effect = higher value; fluorescence intensity (test concentration not listed); 360,000 tested, 3.1% active; AID 624483; in the data active = fluorescence intensity above about 16000; inconclusive = no clear call, values can overlap the other calls
MazEF act = activators of E. coli MazEF toxin-antitoxin RNase, primary screen, biochemical, fluorescence, uHTS; Endoribonuclease toxin MazF (Escherichia coli (strain K12)), P0AE70; FAM/BHQ RNA-DNA oligo cleavage fluorescence, 5 h; activation, % at 20 µM; 350,000 tested, 0.32% active; in the data active = activation above about 50%
BH1578 lux ind = inducers of Vibrio cholerae quorum light production without autoinducers, primary screen, BH1578 luxS cqsA deficient, single point. V. cholerae BH1578 lux reporter, luminescence, 6 h. activation, % at 18.7 µM. 350,000 tested, 0.16% active. AID 588436, 2011; in the data active = activation mostly above about 9.7%, no sharp cut-off; inconclusive = no clear call, values can overlap the other calls; inactive = mostly below about 3.7%
* marks the source's active call; other numbers are inactive results; i = inactive; ? = inconclusive; nt = not tested or not shown; + = active, no number. Rule as the data show it, unless noted: active = inhibition above about 30%; inconclusive = no clear call, values can overlap the other calls; inactive = below that.

SMILES	Anthrax LF prot	BoNT-F LC inh	BoNT A protease	Autofluor counter	MazEF act	BH1578 lux ind
CC(=O)N1N=C(c2ccc3nccnc3c2)CC1c1ccccc1 (centres undefined)	-8	2	1	20160*	-5	0
O=C(CN(C(=O)c1csnn1)c1ccc(F)cc1)NCCc1ccccc1	1	2	0	5056	2	0
CCCNC(=O)Nc1cc(C)on1	-3	-11	1	3480	4	0
O=C(CN1CCC(c2nc3ccccc3[nH]2)CC1)Nc1ccc2c(c1)OCO2	-5	3	4	21412*	0	0
CC1=CC(C)(C)N2C(=O)C3(SCC(=O)N3c3ccc(O)cc3)c3cc(C)cc1c32 (centres undefined)	-4	3	3	20630*	2	11
O=C(N1CCN(c2ccccc2)CC1)C(F)(F)C(F)F	-12	10	8	20656*	-2	2
O=C1NC(=O)[C@]2(Cc3ccccc3N3CCN(c4ccccc4)CC32)C(=O)N1Cc1ccccc1 (some centres undefined)	1	6	2	4621	3	0
COc1ccccc1OCC(=O)Nc1ccc(NC(=O)COc2ccccc2OC)cc1	-7	-1	1	4387	12	i
Cc1cc(Cl)c(OCCCNCc2ccccc2)c(Br)c1	-9	-23	-1	6234	15	0
Cc1cc(C)n(-c2nc3ccccc3c(=O)n2OCc2ccc(Cl)cc2)n1	-2	-3	?	22331*	-1	-1
CCCNC(=O)Cc1ncn[nH]1	2	-1	-2	20413*	4	i
O=C(Nc1ccc(Cl)cc1Cl)c1cccc(N2C(=O)C=CC2=O)c1	2	6	0	5068	-3	0
CN(C)c1ccc2c(c1)OC(N)=C(C#N)C2c1cccc(F)c1 (centres undefined)	18	34	21	12123	52*	1
NC(=O)C1CCN(C(=O)C(=O)c2cn(CC(=O)N3CCCCCC3)c3ccccc23)CC1	39*	17	39*	7217	-17	-11
CC(C)C(NC(=O)/C=C/c1ccc(F)cc1)C(C)C	-1	-9	0	2503	-2	+
Cc1nc(SCC(=O)c2ccc(Cl)cc2)c([N+](=O)[O-])[nH]1	-2	-8	?	24383*	-2	i
Cc1cc(C)c2c(C)nn(-c3ccccc3)c2n1	-7	-35	-2	3126	-2	-11
OC(CNCCc1ccc(Cl)cc1)COc1cc(Cl)ccc1Cl (centres undefined)	4	-34	-3	3977	9	i
CCN(CC)S(=O)(=O)c1cccc(NC(=O)CC2CCCC2)c1	5	7	-3	3152	-37	0
Cc1ccc(-c2cc(-c3ccccc3)nc(N)c2C#N)o1	11	-8	1	3595	83*	i
CC(=C1C(=O)c2ccccc2C1=O)N1CCC(C(N)=O)(N2CCCCC2)CC1	-6	-2	-1	23736*	-24	i
CC(C)(C)C(=O)Nc1ccc(C(=O)Nc2cccnc2)cc1	-3	0	-2	23774*	9	-6
Cc1c(Cc2ccccc2)c(=O)oc2cc(OC(=O)c3ccccc3)ccc12	-2	-32	0	2422	-6	i
O=C(NCc1cccnc1)c1cc(C2CCCN(S(=O)(=O)c3cccc4cccnc34)C2)on1 (centres undefined)	-6	7	0	3904	nt	i
Cc1ccc2[nH]c3c(c2c1)CCCC3=O	-5	0	-1	2392	7	i
SMILES	Anthrax LF prot	BoNT-F LC inh	BoNT A protease	Autofluor counter	MazEF act	BH1578 lux ind
CCC1(c2ccccc2)NC(=O)N(CC(=O)Nc2ccc(S(=O)(=O)Nc3ncccn3)cc2)C1=O (centres undefined)	-3	-4	0	5883	1	-1
O=C(NCc1ccccc1)c1ccccc1OCC(=O)N1CCCCC1	-2	-2	-1	22260*	4	i
O=S(=O)(c1cccc(-c2csc(-c3ccccc3)n2)c1)N1CCOCC1	-8	-2	0	5466	-17	0
O=C(/C=C/c1ccccc1Cl)NCCc1ccccc1	0	-2	?	21242*	-3	i
NC(=O)C[C@H](N)c1cn([C@@H](CC(N)=O)C(=O)N2CCNCC2)nn1	-2	2	1	3808	-8	i
CCOc1ccccc1NC(=O)C1C2C=CC(C2)C1C(=O)O (centres undefined)	-2	-7	-4	25672*	-1	0
CCC(=O)Nc1cccc(-c2nc3ccc(C)cc3o2)c1	nt	nt	nt	nt	3	i
Cn1c(=O)oc2ccc(C(=O)CSc3nnnn3-c3ccccc3)cc21	-8	-1	?	19593*	-9	i
Cc1ccc(-n2ncc3c(NCc4ccccn4)ncnc32)c(C)c1	-4	-19	-1	4026	-7	-1
CCN(CC)S(=O)(=O)c1cc(C(=O)Oc2ccccc2OC)ccc1OC	3	4	1	22741*	4	-3
Cc1cc(NC(=O)c2cc(-c3ccco3)on2)n(-c2ccccc2)n1	-3	0	-1	23364*	20	i
CCC(=Nc1ccc2c(c1)CCC2)c1c(O)n(C2CCCCC2)c(=O)[nH]c1=O	0	0	?	22000*	-13	i
O=c1cccc2n1CC1CC2CN(Cc2c(F)cccc2Cl)C1 (centres undefined)	-1	-3	0	9473	7	-1
O=C(Nc1ccc(CN2CCOCC2)cc1)c1cccs1	-3	2	1	22111*	-2	i
O=C(CN1C(=O)NC2(CCCC2)C1=O)Nc1cc(S(=O)(=O)N2CCCCC2)ccc1Cl	-2	-7	-1	4063	-1	i
C=CCn1cc(C(=O)NCc2ccco2)c(=O)c2cc(S(=O)(=O)N3CCCCCC3)ccc21	-8	-3	-2	16902*	-2	-2
COCCCNC(=S)N(Cc1cccnc1)Cc1ccc(OC)c(OC)c1	0	1	0	2453	0	0
COC(=O)c1cnn(-c2ccc(F)cc2F)c1/C=N/NC(=S)NC(C)(C)C	52*	?	-4	3848	6	0
Cc1cc(C)c2c(SC(C)C)nc(N)nc2n1	5	?	0	8553	-10	-1
O=C(COc1ccc([N+](=O)[O-])cc1)NNC(=O)C1COc2ccccc2O1 (centres undefined)	0	-5	0	3715	5	i
CC(=O)C(C)Oc1ccc2c3c(c(=O)oc2c1)CCCCC3 (centres undefined)	-1	2	?	19944*	1	i
COc1ccc(C(CNC(=O)c2cc(C)oc2C)N2CCOCC2)cc1 (centres undefined)	1	6	1	16136*	-19	0
Cc1cc(Cl)ccc1OCCCC(=O)N1CCN(C(=O)c2ccco2)CC1	-4	8	3	21790*	-5	i

Screening results: PubChem BioAssay, several laboratories
